According to ChEMBL document CHEMBL4888484, “Replenishing the malaria drug discovery pipeline: Screening and hit evaluation of the MMV Hit Generation Library 1 (HGL1) against asexual blood stage Plasmodium falciparum ,using a nano luciferase reporter read-out” (2022):
Hit rate of the full screen: of about 4,800 compounds, about 410 (8.5%) showed an effect of 50% or more. Shown is part of a subset that was picked to be rich in strong results.

system: Plasmodium falciparum; assay: Confirmatory screen in NF54 pLDH assay, in single point, at 2uM, 72h; type: functional, Erythrocyte; settings: timepoint 72 hour

Compound | % Inhibition
Cc1cccc(NC(=O)CCC(=O)OCC(F)(F)F)c1C | -1%
CCCCCn1c(NCc2cc(Cl)ccc2O)nc2ccccc21 | 21%
O=C1c2ccccc2C(=O)N1CCc1csc(Cn2cncn2)n1 | 10%
Cc1nc([C@@H](NC(=O)c2cc(Cl)cn2C)c2cnn(C)c2)no1 | -10%
O=C(NC1CCCNC1=O)NC1CCCC1c1ccc(Cl)cc1 (configuration not stated) | 10%
CC(C)Nc1nc2nonc2n2cnnc12 | 90%
Cc1cc(N2CCn3c(nc4ccccc43)C2)ccc1NC(=O)C1CCCCC1 | 14%
COc1ccc(-c2cn3cc(C)nc3n2C)cc1 | 0%
COc1ccc(NC(=O)CN2N=C(C(=O)Nc3ccccc3)CCC2=O)cc1 | -2%
COc1cccc(C(=O)Nc2noc(-c3cccc(OC)c3)c2-c2ccc(Cl)cc2)c1 | -19%
COc1cccc(CNC(C)(C)C)c1OCC(=O)NC(C)(C)C | -4%
Cc1ccccc1Cn1cnc2c1c(=O)n(C1CCCCC1)c(=O)n2-c1ccccc1Cl | 82%
FC(F)(F)c1nnc(NCc2cncs2)s1 | -7%
Oc1nc(-c2cccc(C(F)(F)F)c2)sc1-c1ccccc1 | 2%
COc1cc(CN(CC(N)=O)C(C)C)ccc1C | 9%
COc1ccc2cc3n(c2c1)C[C@](C(=O)NC1CCCCCC1)(c1ccccc1)N(Cc1ccccc1Cl)C3=O | 13%
COc1ccc(NC(=O)CC(C)(C)CC(=O)O)cc1 | 10%
CCn1cc(C(=O)Nc2ccc(C(=O)N3CCCCC3)cc2)cn1 | 5%
Cc1ccn2c(CN3CCN([C@H]4CCN(Cc5ccccc5)C4)CC3)c(C)nc2c1 | 9%
COc1ccc(C(=O)N(CCO)CCN2CCOCC2)c(OC2CCCC2)c1 | 11%
Cc1cc(C)c(S(=O)(=O)Cc2ccccc2)c(O)n1 | 12%
CCC1CC(CC(=O)NS(=O)(=O)c2ccnn2C)CCO1 (configuration not stated) | 0%

Compound | % Inhibition
COc1cc2c(cc1-c1cccnc1)CCC(=O)N2C | -22%
COc1cccc(NC(=O)N2C[C@@H]3C[C@H](NS(C)(=O)=O)[C@H]2C3)c1 | 8%
Cc1cc(-c2nc(C3(c4ccncc4)CCC3)no2)ccn1 | 4%
C[C@H](NC(=O)c1ccco1)c1cc2c(cc1Br)OCCCO2 | -9%
Cc1noc(C2CCN(CC(=O)Nc3ccccc3C(=O)NCC(C)C)CC2)n1 | 1%
CC(C)Cc1nsc(N2CCOC3CCN(C)CC32)n1 (configuration not stated) | 11%
CCC(=O)N(CCN(C)C)Cc1c(-c2ccccc2)noc1N1CCCCC1 | 13%
c1ccc2[nH]c(Nc3nc4ccccc4s3)nc2c1 | 14%
CCCNC(=O)C[C@H](C)CC(=O)NCCc1ccc(OC)c(OC)c1 | 14%
Cc1ccnc(Nc2ccc(N3CCNCC3)nn2)c1 | 65%
CCN1c2cc(C(=O)N3CCCCC3)ccc2C(=O)N2CCCCC[C@H]21 | 6%
Cn1c(CN2CCOC[C@@]23CCOC3)nnc1C1CC1 | 13%
O=C(C[C@H]1CCCN1c1ccnc(C2CC2)n1)c1ccco1 | 12%
COc1cccc(NC(=O)Cn2c(C)ccc(NS(=O)(=O)c3ccc(C)cc3)c2=O)c1 | 59%
c1cn2cnnc2c(N(CC2CC2)CC2CC2)n1 | -5%
CCC(=O)N1CCc2sc(S(=O)(=O)N3CCN(c4cc(C)ccc4C)CC3)cc2C1 | 38%
CCc1ccccc1Nc1nc(C)c(C(=O)NCc2cccnc2)s1 | -22%
Cc1cnccc1NCCNC1CCN(c2ccc3c(c2)CCC3)CC1 | 77%
COc1ccc(C(=O)Nc2ccc3c(c2)C(=O)Nc2cccnc2O3)cc1OC | 26%
c1cc2c(cc1[C@H]1NCCCCCCO1)OCO2 | -5%
CCCCCNC(=O)NCc1ncoc1C | 4%
CC[N+](CC)(CC(=O)OC1CC2CCC1(C)C2(C)C)CC(=O)OC1CC2CCC1(C)C2(C)C (configuration not stated) | 92%

Compound | % Inhibition
CCC(CC)N1CC(C(=O)NC2COc3ccc(C)cc32)CC1=O (configuration not stated) | -21%
CC1CCCN(C2(N3CCCC(C)C3)C(=O)Nc3ccc(F)cc32)C1 (configuration not stated) | 19%
Cn1cc(C(C(=O)O[C@@H]2C[C@@H]3CC[C@@]2(C)C3(C)C)c2cn(C)c3ccccc23)c2ccccc21 | 3%
O=C(CN1N=C(C(=O)Nc2ccccc2)CCC1=O)Nc1ccc(OC(F)(F)F)cc1 | -8%
O[C@@H](CNCc1ccsc1C(F)(F)F)c1cc(Cl)c2c(c1)OCCO2 | 29%
O=C(Nc1ccc2c(c1)OCO2)c1c(-c2ccc(Cl)cc2)nc2n1CCS2(=O)=O | 6%
O=C(NCCN1CCCC1)c1ccc2nc(-c3ccc(Cl)cc3)cn2c1 | 70%
Cc1c(NC(=O)C(F)(F)[C@@]2(F)OC(F)(F)C(F)(F)C2(F)F)c(=O)n(-c2ccccc2)n1C | -16%
COc1ccc(C(=O)C[n+]2cc(-c3ccc(OC)cc3)n3c2CCCC3)cc1 | 65%
CC(C)c1ccc(-c2nc(CN3CCCCC3)cc(CN3CCCCC3)c2O)cc1 | 95%
O=C(Nc1nnc(C2CC2)s1)[C@@H]1Cc2ccccc2O1 | 5%
CCn1nccc1C(=O)NC1CCN(c2nnc3ccc(Cl)cn23)CC1 | 10%
COCCOC(=O)c1cc(C(F)(F)F)cc(C(=O)OCCOC)n1 | 11%
C[C@@H](NC(=O)Nc1ccc(Cl)c(Cl)c1)C(=O)O | 10%
Cc1nc(-c2ccccc2)cc2nn(CC(=O)NC3CCCCC3)c(=O)n12 | -8%
Cc1ccc(C2C(C(=O)N3CCC(C)CC3)CCC(=O)N2C)cc1 (configuration not stated) | -1%
Cc1nc2sc(C(=O)Nc3ccc4ccccc4c3)c(N)c2c(C)c1C | 9%
Brc1cnn(Cc2cnc(NC3C4CCOC4C34CCC4)s2)c1 (configuration not stated) | 4%
O=C(CNC(=O)c1ccc(C(F)(F)F)cc1)Nc1cnc2c(c1)COCC2 | 4%
Cc1cc(C)n(S(=O)(=O)c2cccc3cccnc23)n1 | -10%
Cc1cc(Br)c2c(c1)C(O)(N1CCCC(C)C1)C(=O)N2 (configuration not stated) | 9%
Cc1nn(C)c(NC(=O)CCc2c[nH]cn2)c1C | -7%

Compound | % Inhibition
O=C(CC(F)(F)F)NCc1ccccn1 | -21%
Cc1cc(C)n(-c2nnc(-c3ccccc3)c(-c3ccccc3)n2)n1 | 10%
CC(C)(C)c1nc(Cn2cnc3ncc(Br)cc32)no1 | 6%
O=C1[C@H](c2cccnc2)N(CCCc2ccccc2)C(=O)CN1c1ccccc1 | -15%
C[C@@H]1C[C@@H](Nc2ccccc2)c2ccccc2N1C(=O)COc1ccc(Br)cc1 | 10%
Clc1cccc(N2CCN(Cc3nc(-c4ccco4)no3)CC2)c1 | -1%
O=C(C1CN(c2ncc(C(F)(F)F)cc2Cl)C1)N1CCCC1 | 11%
COc1cccc(-c2cc(C(=O)N3CCCN(C(=O)c4cc(-c5cccc(OC)c5)nc5ccccc45)CC3)c3ccccc3n2)c1 | -26%
COc1cc(OC)cc(C2(O)CCN(C(=O)CCc3ccccc3F)CC2)c1 | -20%
CC1([C@@](O)(C#CC[N+]2(C)CCCCC2)c2ccccc2)CCCC1 | 43%
c1ccc(Oc2ccc(CNCc3nnc4n3CCCCC4)o2)cc1 | 9%
CC1CN(C)C(C)c2c1oc1ccc(N)cc21 (configuration not stated) | -17%
COc1ccc(Nc2nnc(-c3ccc(NC(=O)C(=O)NCCCn4ccnc4)cc3)s2)cc1 | 76%
FC(F)(F)C1CCCC(NCc2c[nH]nc2-c2cccnc2)C1 (configuration not stated) | 3%
Cc1cccc(CN2CCC[C@H](C(=O)c3ccc4c5c(cccc35)CC4)C2)n1 | 67%
O=C1c2[nH]nc(-c3cccs3)c2[C@@H](c2cccc(O)c2)N1c1nccs1 | 5%
O=C(Nc1ccc2c(c1)CNCC2)C1CC1c1ccc(F)c(F)c1 (configuration not stated) | 15%
CC[C@@H](CO)NCc1cccc(OC)c1OCC(=O)NC(C)(C)C | -12%
CCOc1cccc(NCc2c(N)ncnc2OC)c1 | 13%
O=S(=O)(c1ccc(Cl)cc1)N1CCC(c2cc(-c3cccc(C(F)(F)F)c3)[nH]n2)CC1 | 0%
Cc1ccc(OCC(=O)Nc2cc(C)nn2-c2nc3c(cnn3-c3ccc(C)c(C)c3)c(=O)[nH]2)cc1 | 57%
